# This is a sample that favours compounds with a hit; in the whole collection about 1.2% have one here.
# GoLoco inh red = qHTS Assay for Inhibitors of RGS12 GoLoco Motif Activity (Red Fluorophore). AID 880, 2007. 0.44% of 230,000 active. Potency, µM (highest dose often 61.6 µM), for the others: at the highest dose activity, negative = inhibition, hits mostly inhibitors. Gai1:RGS12 GoLoco peptide FP, rhodamine, 10 min. Guanine nucleotide-binding protein G(i) subunit alpha-1 (Homo sapiens), P63096; active means well fitted inhibition curve with a large enough effect, not every such curve was filed as active; inactive means no such curve, though single readings can be large or run the other way; further: nearly all actives have a fitted effect of over 30% in size
# KAT2A inh = qHTS Assay for Inhibitors of GCN5L2; 0.21% of 390,000 active; Histone acetyltransferase KAT2A (Homo sapiens), Q92830; Potency, µM (series often up to 58.9 µM), inactives show top-dose activity change, negative = inhibition, most hits filed as inhibitors; GCN5L2 HAT assay, ThioGlo1 CoA-SH fluorescence
#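 Preincubate 20nM GCN5L2 with compound 15 min, RT → add 50uM ThioGlo1 + 75uM H3(1-25) + 70uM acetyl-CoA → read fluorescence 0 and 20 min. Primary qHTS; fluorescent artifacts likely.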
# VDR inh = Inhibitors of the vitamin D receptor (VDR): qHTS | Vitamin D3 receptor (Homo sapiens), P11473 | VDR-SRC2-3 peptide fluorescence polarization, 2 h | Potency, µM, for the others: max response, negative = inhibition, hits mostly inhibitors | 0.93% of 400,000 active | AID 504847, 2011
#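 After 23 nl compound addition and a short centrifugation, plates sat for 2 hours at ambient temperature; polarization of fluorescence then indicated loss of VDR binding to peptide SRC2-3.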
# TRb SRC2 PPI = qHTS for Inhibitors of the Interaction of Thyroid Hormone Receptor and Steroid Receptor Coregulator 2; TRbeta-SRC2 peptide binding, fluorescence polarization; receptor liganded with 1 µM T3; Potency, µM (top dose mostly 106 µM), without a hit: at the highest dose activity change, negative = inhibition, most hits filed as inhibitors; 0.065% of 280,000 active;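 further: plate controls were bound peptide for no effect and peptide without receptor for full effect; nearly all actives have a fitted effect of over 50% in size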
# Target sequence (P10828 whole entry, looked up): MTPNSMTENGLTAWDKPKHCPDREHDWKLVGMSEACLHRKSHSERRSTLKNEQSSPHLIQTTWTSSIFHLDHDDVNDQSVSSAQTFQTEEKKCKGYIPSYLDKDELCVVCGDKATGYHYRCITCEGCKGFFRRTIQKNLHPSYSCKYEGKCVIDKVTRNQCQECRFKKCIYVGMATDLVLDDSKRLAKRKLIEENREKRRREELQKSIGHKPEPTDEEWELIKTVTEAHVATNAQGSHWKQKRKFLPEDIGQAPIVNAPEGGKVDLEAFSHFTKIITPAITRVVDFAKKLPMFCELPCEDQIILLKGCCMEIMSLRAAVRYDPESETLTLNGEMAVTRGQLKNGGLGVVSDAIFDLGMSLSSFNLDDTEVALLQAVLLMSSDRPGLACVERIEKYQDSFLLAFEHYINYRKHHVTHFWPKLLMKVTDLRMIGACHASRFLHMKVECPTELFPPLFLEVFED
#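 Each compound concentration gave % activity, normalized to unbound and bound Texas Red SRC2 controls, from polarization read after 5 hr ambient incubation with T3-loaded human TRb LBD.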
# TR SRC2 fluor cs = Total Fluorescence Counterscreen for Inhibitors of the Interaction of Thyroid Hormone Receptor and Steroid Receptor Coregulator 2. TRb/SRC2 Texas Red total fluorescence interference. AID 1479, 2009. Potency, µM (series often up to 106 µM), inactives show top-dose fluorescence change, negative = quenching. 0.29% of 280,000 active; active means well fitted curve in either direction with a large enough effect; inconclusive means small, poorly fitted or top-dose-only effect
#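 Human TRβ ligand-binding domain (0.6 uM) and Texas Red SRC2 peptide (20 nM) in Tris buffer with 1 uM T3 and 5% DMSO were incubated with pinned compound for 5 hr at ambient temperature. Total fluorescence was computed as S + 2P (555/632 nm).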
# Numbers without * were called inactive; u = inconclusive; x = no result shown; ! = a repeat was not active; [ ] = remark or other dose. Unless noted, the call rests on the fitted dose curve; in most records, active means well fitted curve in the direction sought with a large enough effect; inconclusive means small, poorly fitted or top-dose-only effect, or another doubt; inactive means no such curve, though single readings can be large; an effect the other way counts as inactive or inconclusive. Unless noted, on the % scale 0 is the no-effect control and ±100 the full control effect; potency means the concentration at half of the fitted maximal effect.
SMILES,GoLoco inh red,KAT2A inh,VDR inh,TRb SRC2 PPI,TR SRC2 fluor cs
CSCC[C@H](NC(=O)[C@H](CO)NC(=O)[C@H](Cc1ccc(O)cc1)NC(=O)[C@@H](N)CO)C(=O)N[C@@H](CCC(=O)O)C(=O)N[C@@H](Cc1cnc[nH]1)C(=O)N[C@@H](Cc1ccccc1)C(=O)N[C@@H](CCCNC(=N)N)C(=O)N[C@@H](Cc1c[nH]c2ccccc12)C(=O)NCC(=O)N[C@@H](CCCCN)C(=O)N1CCC[C@H]1C(=O)N[C@H](C(=O)NCC(=O)N[C@@H](CCCCN)C(=O)N[C@@H](CCCCN)C(=O)N[C@@H](CCCNC(=N)N)C(=O)N[C@@H](CCCNC(=N)N)C(=O)N1CCC[C@H]1C(=O)N[C@H](C(=O)N[C@@H](CCCCN)C(=O)N[C@H](C(=O)N[C@@H](Cc1ccc(O)cc1)C(=O)N1CCC[C@H]1C(=O)N[C@@H](CC(N)=O)C(=O)NCC(=O)N[C@@H](C)C(=O)N[C@@H](CCC(=O)O)C(=O)N[C@@H](CC(=O)O)C(=O)N[C@@H](CCC(=O)O)C(=O)N[C@@H](CO)C(=O)N[C@@H](C)C(=O)N[C@@H](CCC(=O)O)C(=O)N[C@@H](C)C(=O)N[C@@H](Cc1ccccc1)C(=O)N1CCC[C@H]1C(=O)N[C@@H](CC(C)C)C(=O)N[C@@H](CCC(=O)O)C(=O)N[C@@H](Cc1ccccc1)C(=O)O)C(C)C)C(C)C)C(C)C,x,-10.3%,-3.2%,-3.2%,-38.3%
O=C(NCc1ccco1)c1cc2cc(Br)ccc2o1,x,-13.4%,89.1µM*,x,x
CC(C)=CCC1C(=O)N(c2ccccc2)N(c2ccccc2)C1=O,-4.5%,30.6%,25.1µM*,-0.6%,-1.5%
Cc1ccccc1CS(=O)(=O)c1ncc(Cl)c(C(=O)Nc2ccc(F)cc2)n1,x,-10.2%,-23.0%,x,x
Cn1c(=O)c2[nH]c(-c3ccccc3Cl)c(O)c2n(C)c1=O,2µM*,-0.3%,-2.6%,-3.0%,-0.1%
O[C@@H](c1cc(-c2ccc(Cl)cc2)nc2ccccc12)C1CCCCN1 (some centres not stated),0.6%[14.2 µM],x,x,x,x
Cc1cc(C)cc(C(=O)N(C)[C@H](Cc2ccc(-c3ccccc3)cc2)C(=O)N[C@@H](Cc2c[nH]c3ccccc23)C(=O)O)c1,4.6%,31.6µM*!,u,0.7%,3.7%
COC(=O)Cc1sc(-c2ccccn2)nc1-c1ccccc1,2.1%,-16.2%,25.1µM*,-7.8%,0.8%
O=S(=O)(Cc1ccccc1)c1nnnn1-c1ccccc1,4.3%,x,35.5µM*,0.7%,0.2%
COc1ccc(Cl)cc1C=CC=Nc1ccccc1O,x,x,89.1µM*,x,x
C/C(=N\NC(=O)c1ccc(C)cc1C)c1ccc2c(c1)OCO2,4.4%,1.2%,-8.6%,2.1%,0.0%
COc1ccc(/C=C2\CCc3ccccc3C2=O)cc1OC,2.7%,-3.3%,u,-1.4%,-0.6%
COC(=O)N1CCc2c(sc(NC(=O)C3COc4ccccc4O3)c2C(N)=O)C1 (configuration not stated),x,-9.7%,89.1µM*,x,x
COC(=O)c1c(-c2cccnc2)csc1NC(=O)c1ccc2c(c1)OCO2,x,-5.1%,89.1µM*,x,x
O=C(CN1CCN(c2ccc([N+](=O)[O-])cc2)CC1)c1ccccc1,x,-0.5%,-18.8%,x,x
CCN(CC)C1=CC(=O)OC12CCCCC2,-70.3%,20µM*,0.8%,6.2%,-1.8%
Cc1ccc(S(=O)(=O)N2[C@@H](c3ccc(Cl)cc3)C(C(=O)O)=CC[C@H]2c2ccc(C(C)C)cc2)cc1,x,u,-3.6%,x,x
CN(C)CC/C=C1\c2ccccc2COc2ccc(CC(=O)O)cc21,-56.7%,-22.8%,0.1%,1.3%,-1.1%
O=C(O)c1cc(-c2ccco2)nc2ccccc12,-24.8%,u,79.4µM*,1.4%,-5.0%
CCCCCCCCCCCC[N+](C)(C)C,x,x,x,7.8%[201 µM],-2.4%[201 µM]
c1ccc(C(NCc2cccnc2)(c2ccccc2)c2ccccc2)cc1,x,u,u,6.2%,-12.7%
COc1ccc(N=C2NC(=O)S/C2=C\c2ccc(N(C)C)cc2)cc1,-96.2%,3.6%,-0.6%,31.6µM*,50.1µM*[fluorescent]
O=C(O)c1ccc(Nc2cc(Cl)c3nonc3c2[N+](=O)[O-])cc1,14.1µM*,-14.2%,20µM*,5.4%,-1.9%
CN1C(=O)c2ccccc2C(O)c2ccccc21 (configuration not stated),x,x,-7.2%,x,x
N#Cc1nc(-c2ccc(OCc3ccc(Cl)cc3)cc2)oc1N1CCCCCC1,x,x,117.3%,x,x
SMILES,GoLoco inh red,KAT2A inh,VDR inh,TRb SRC2 PPI,TR SRC2 fluor cs
O=S(=O)(c1ccc(F)cc1)N1CCN(c2nc(-c3ccc(F)cc3)nc3cc(Cl)ccc23)CC1,x,x,-3.0%,x,x
O=C(NC(=S)Nc1ccccc1C(=O)O)c1cncc(Br)c1,x,-12.5%,50.1µM*,x,x
Cc1ccc(-c2nc3cccnc3s2)cc1NC(=O)Cc1ccccc1,x,-13.6%,15.0%,-20.7%,100µM*[quencher]
CN1C(=O)/C(=C\C(=O)c2cccs2)c2ccccc21,-4.5%,1.9%,28.2µM*,10.3%,-1.0%
CN(C)CCC(=O)c1cccc(Br)c1,24.5%,-9.3%,u,0.2%,-0.5%
Cc1cccc(NC(=O)c2c(NC(=O)c3ccccc3)sc3c2CCC3)c1,x,-12.4%,-8.2%,-7.6%,1.4%
CCOC(=O)c1ccc(-n2c(=S)sc3c(=O)[nH]c(C)nc32)cc1,-1.6%,-29.4%,50.1µM*,-4.2%,1.8%
CC[C@@H]1CC=C[C@H]2[C@H]1C(=O)N(Cc1ccccc1)[C@H]2c1ccoc1,2.7%,-6.7%,u,-3.5%,-1.5%
O=C(NC1CC1)c1cc(-c2ccco2)nc2ccccc12,-8.0%,u,-11.3%,-0.7%,-15.9%
Cc1ccc(CNC(=O)Cc2coc3cc(C)cc(C)c23)cc1,x,-6.2%,12.7%,u,4.47µM*[quencher]
COc1ccc(N=c2ssnc2Cl)cc1,-5.1%,12.6µM*,u,1.6%,2.9%
CC(C)(C)c1cc(C(=S)N2CCN(CCO)CC2)cc(C(C)(C)C)c1O,2.7%,-13.5%,39.8µM*,4.2%,-7.7%
CC(C)c1nnc(NC(=O)CCS(=O)(=O)Cc2ccccc2)s1,x,0.9%,-4.6%,x,x
COC(=O)Cc1nnc(SCC(=O)Nc2ccccc2)c2ccccc12,x,u,79.4µM*,x,x
COc1ccc2nc(NC(=O)c3nc(S(=O)(=O)Cc4ccccc4)ncc3Cl)sc2c1,x,-17.5%,2.1%,2.9%,-10.7%
CCc1ccc(/C=C/C(=O)c2cc(Br)ccc(=O)c2O)cc1,26.6%,u,20µM*,-20.2%,-8.2%
CC(=O)C(=Cc1ccc(C(=O)O)cc1)C(C)=O,-10.1%,-7.6%,u,-4.6%,-1.6%
O=C(/C=C/c1ccccc1)c1ccc(O[C@H]2OC(CO)C(O)C(O)C2O)cc1O (some centres not stated),-1.9%,-5.6%,15.8µM*,-0.7%,-0.1%
Oc1ccccc1-c1nnc(COc2ccc(Cl)cc2Cl)o1,-3.9%,-1.2%,79.4µM*,2.2%,-4.4%
NC1=N[C@H](c2ccc(Cl)cc2)N(c2ccc(S(N)(=O)=O)cc2)C(N)=N1,6.9%[14.2 µM],x,x,x,x
CC(C)(C)c1c2c(c(C(C)(C)C)c3c1OCN(Cc1ccccc1)C3)OCN(Cc1ccccc1)C2,3.9%[14.2 µM],x,x,x,x
N#CC(c1ccc(Cl)cc1)c1c(Cl)cc(-n2ncc(=O)[nH]c2=O)cc1Cl (configuration not stated),x,u,28.2µM*,x,x
CCOc1ccc(NC(=O)CSc2nnc3c(n2)[nH]c2ccc(S(=O)(=O)N(C)C)cc23)cc1,x,x,31.2%,x,x
NCCC[C@@H](CC(=O)N[C@@H]1CCNC[C@H]1C(=O)N[C@H](CC(=O)N[C@@H](CCC(=O)O)CC(=O)O)Cc1ccccc1)NC(=O)C[C@H](Cc1c[nH]c2ccccc12)NC(=O)[C@@H]1CCCC[C@H]1N,20µM*,x,-1.1%,-0.4%,-1.0%
CCOC(=O)c1c(NC(=O)c2ccccc2C(=O)O)sc2c1CCCC2,x,-1.9%,-2.6%,x,x
CC(C)(C)c1nnc(NC(=O)C2CCN(C(=O)c3ccccc3)CC2)s1,x,x,1.8%,x,x
Oc1ccc2ccccc2c1SSc1c(O)ccc2ccccc12,x,u,10µM*,x,x
